According to PubChem BioAssay (Tox21):
A number with no mark means an inactive call. Results filed as inconclusive are left out. Entries that show only a call come without a potency. Activity calls are given as the source filed them. The call rests on the fitted dose curve.

Biological target: Estrogen receptor (Homo sapiens) (UniProt P03372)
Assay: qHTS assay to identify small molecule agonists of the estrogen receptor alpha (ER-alpha) signaling pathway in the presence of an antagonist (AID 1259383); further: top concentration of the series differs between compounds; nearly all actives have a fitted effect of over 15% in size
Details: VM7Luc4E2 cells, ERE-luciferase, +ICI-182,780, 22 h; series mostly up to 92.4 µM; activation: at the top concentration
Outline: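 Luciferase luminescence (ONE-Glo, 30min at room temperature) measured in VM7Luc4E2 cells after 22hr compound exposure at 15 concentrations, with 10.0nM ICI-182,780 final present; cells express endogenous ER-alpha and carry four EREs upstream of luciferase.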

Chain of Estrogen receptor (Homo sapiens) (P03372 whole entry, looked up): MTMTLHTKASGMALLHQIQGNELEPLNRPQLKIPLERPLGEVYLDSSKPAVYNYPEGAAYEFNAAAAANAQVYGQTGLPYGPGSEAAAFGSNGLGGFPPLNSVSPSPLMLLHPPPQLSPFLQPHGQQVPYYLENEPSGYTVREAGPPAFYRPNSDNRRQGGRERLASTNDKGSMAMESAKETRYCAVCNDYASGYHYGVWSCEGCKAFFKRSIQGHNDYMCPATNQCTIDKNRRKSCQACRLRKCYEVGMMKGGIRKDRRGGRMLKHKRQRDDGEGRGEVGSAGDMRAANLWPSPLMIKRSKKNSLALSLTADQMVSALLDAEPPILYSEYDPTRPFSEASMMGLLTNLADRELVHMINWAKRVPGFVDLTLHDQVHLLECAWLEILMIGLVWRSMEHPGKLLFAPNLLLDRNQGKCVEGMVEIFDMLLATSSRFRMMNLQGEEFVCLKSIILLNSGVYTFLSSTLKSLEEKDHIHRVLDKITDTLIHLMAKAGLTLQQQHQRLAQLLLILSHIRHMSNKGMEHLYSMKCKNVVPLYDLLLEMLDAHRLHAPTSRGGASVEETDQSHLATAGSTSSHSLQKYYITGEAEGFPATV

SMILES | Potency
OC(Cn1cncn1)(Cn1cncn1)c1ccc(F)cc1F | inactive
O=c1cc[nH]c(=S)[nH]1 | inactive
CCCNC(=O)NS(=O)(=O)c1ccc(Cl)cc1 | inactive
Nc1ccc(C(=O)O)cc1 | inactive

Test system: not listed separately
Assay: qHTS assay to identify small molecule agonists or antagonists of the thyroid stimulating hormone receptor (TSHR) signaling pathway - wild type cell line counter screen (AID 1259384)
Details: HEK293 wild type, cAMP HTRF counter-screen, hits give high values; series mostly up to 92.4 µM; cAMP activity change: at the top concentration
Outline: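 Wild-type HEK293 cells were plated 18 h at 37 C/5% CO2, pin-dosed with compound plus Ro20-1724 medium, held 30 min at room temperature, then given cAMP-d2 and anti-cAMP-cryptate; fluorescence was read after 1 h. Fifteen concentrations, triplicate.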

SMILES | outcome
Cc1noc(NS(=O)(=O)c2ccc(N)cc2)c1C | inactive
CC(C)(Oc1ccc(C2CC2(Cl)Cl)cc1)C(=O)O (centres undefined) | inactive
CCCC(CCC)C(=O)O | inactive
OC(Cn1cncn1)(Cn1cncn1)c1ccc(F)cc1F | inactive
CCCCC1C(=O)N(c2ccccc2)N(c2ccccc2)C1=O | inactive
O=c1cc[nH]c(=S)[nH]1 | inactive
CC(C)[C@@H]1CC[C@@H](C)C[C@H]1O | inactive
NC(=O)c1ccccc1O | inactive
NNC(=O)c1ccncc1 | inactive
CCCNC(=O)NS(=O)(=O)c1ccc(Cl)cc1 | inactive
NC(N)=O | inactive
CCCCC(CC)COC(=O)/C=C/c1ccc(OC)cc1 (centres undefined) | inactive
NS(=O)(=O)c1cc(C(=O)O)c(NCc2ccco2)cc1Cl | inactive
Nc1ccc(C(=O)O)cc1 | inactive
O=C(O)CCCCC(=O)O | inactive
CCCN(CCC)S(=O)(=O)c1ccc(C(=O)O)cc1 | inactive
NC(N)=NC(=O)c1nc(Cl)c(N)nc1N | inactive
Cc1ccc(O)cc1 | inactive
C1N2CN3CN1CN(C2)C3 | inactive
Nc1ccn([C@H]2CC[C@@H](CO)O2)c(=O)n1 | inactive
CC1(C)[C@@H]2CC[C@@]1(C)C(=O)C2 | inactive
Nc1ccc(O)c(C(=O)O)c1 | inactive
COc1ccc2[nH]cc(CCNC(C)=O)c2c1 | inactive
Cc1ccc(S(=O)(=O)NC(=O)NN2CCCCCC2)cc1 | inactive
Cc1ccc(C)c(OCCCC(C)(C)C(=O)O)c1 | inactive
Nc1ccc(S(=O)(=O)c2ccc(N)cc2)cc1 | inactive
Oc1ccc(/C=C/c2cc(O)cc(O)c2)cc1 | inactive
CC(=O)Nc1nnc(S(N)(=O)=O)s1 | inactive
Cn1cc[nH]c1=S | inactive
O=c1ccc2ccccc2o1 | inactive

Biological target: Thyrotropin receptor (Homo sapiens) (UniProt P16473)
Sequence (P16473 whole entry, looked up): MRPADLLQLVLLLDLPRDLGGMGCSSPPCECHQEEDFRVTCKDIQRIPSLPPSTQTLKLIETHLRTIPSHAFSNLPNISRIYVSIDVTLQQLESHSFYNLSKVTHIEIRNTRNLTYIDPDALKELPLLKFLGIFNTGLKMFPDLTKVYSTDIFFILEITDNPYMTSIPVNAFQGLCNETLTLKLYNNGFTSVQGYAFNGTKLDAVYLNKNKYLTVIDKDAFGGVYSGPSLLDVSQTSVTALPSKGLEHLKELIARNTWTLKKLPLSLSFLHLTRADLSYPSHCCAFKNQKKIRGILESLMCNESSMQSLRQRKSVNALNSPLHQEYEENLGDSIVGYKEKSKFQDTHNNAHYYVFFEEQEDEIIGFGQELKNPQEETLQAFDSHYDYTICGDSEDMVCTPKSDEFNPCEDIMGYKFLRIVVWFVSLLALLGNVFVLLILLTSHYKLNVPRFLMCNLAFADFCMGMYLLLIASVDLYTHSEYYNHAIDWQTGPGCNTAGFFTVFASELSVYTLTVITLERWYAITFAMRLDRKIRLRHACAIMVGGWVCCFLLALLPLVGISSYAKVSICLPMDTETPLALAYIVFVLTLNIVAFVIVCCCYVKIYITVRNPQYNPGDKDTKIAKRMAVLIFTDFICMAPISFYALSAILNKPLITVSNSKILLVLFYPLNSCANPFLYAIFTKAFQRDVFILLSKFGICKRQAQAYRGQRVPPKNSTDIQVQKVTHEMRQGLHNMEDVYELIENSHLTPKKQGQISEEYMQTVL
Assay: qHTS assay to identify small molecule antagonists of the thyroid stimulating hormone receptor (TSHR) signaling pathway (AID 1259385); further: nearly all actives have a fitted effect of over 20% in size
Details: TSHR-HEK293 cAMP HTRF, TSH-stimulated antagonist mode; series mostly up to 92.4 µM; activity change, negative = inhibition: at the top concentration
Outline: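 TSHR-HEK293 cells were plated and held 18 h at 37C/5% CO2, then given compound plus Ro20-1724 and stimulated with TSH at 1.5 ng/mL final. After 30 min at room temperature, cAMP was detected with cAMP-d2/anti-cAMP-cryptate (1 h) by fluorescence.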

SMILES | outcome | activity change, negative = inhibition
Cc1noc(NS(=O)(=O)c2ccc(N)cc2)c1C | inactive | 
CC(C)(Oc1ccc(C2CC2(Cl)Cl)cc1)C(=O)O (centres undefined) | inactive | 
CCCC(CCC)C(=O)O | inactive | 
OC(Cn1cncn1)(Cn1cncn1)c1ccc(F)cc1F | inactive | 
CCCCC1C(=O)N(c2ccccc2)N(c2ccccc2)C1=O | inactive | 
O=c1cc[nH]c(=S)[nH]1 | inactive | 
CC(C)[C@@H]1CC[C@@H](C)C[C@H]1O | inactive | 
NC(=O)c1ccccc1O | inactive | 
NNC(=O)c1ccncc1 | inactive | 
CCCNC(=O)NS(=O)(=O)c1ccc(Cl)cc1 | inactive | 
NC(N)=O | inactive | 
CCCCC(CC)COC(=O)/C=C/c1ccc(OC)cc1 (centres undefined) | inactive | 
NS(=O)(=O)c1cc(C(=O)O)c(NCc2ccco2)cc1Cl | inactive | 
Nc1ccc(C(=O)O)cc1 | inactive | 
O=C(O)CCCCC(=O)O | inactive | 
CCCN(CCC)S(=O)(=O)c1ccc(C(=O)O)cc1 | inactive | 
NC(N)=NC(=O)c1nc(Cl)c(N)nc1N | inactive | 
Cc1ccc(O)cc1 | inactive | 
C1N2CN3CN1CN(C2)C3 | inactive | 
Nc1ccn([C@H]2CC[C@@H](CO)O2)c(=O)n1 | inactive | 
CC1(C)[C@@H]2CC[C@@]1(C)C(=O)C2 | inactive | 
Nc1ccc(O)c(C(=O)O)c1 |  | 3.13% [at 42.5 µM]
COc1ccc2[nH]cc(CCNC(C)=O)c2c1 | inactive | 
Cc1ccc(S(=O)(=O)NC(=O)NN2CCCCCC2)cc1 | inactive | 
Cc1ccc(C)c(OCCCC(C)(C)C(=O)O)c1 | inactive | 
Nc1ccc(S(=O)(=O)c2ccc(N)cc2)cc1 | inactive | 
Oc1ccc(/C=C/c2cc(O)cc(O)c2)cc1 | inactive | 
CC(=O)Nc1nnc(S(N)(=O)=O)s1 | inactive | 
Cn1cc[nH]c1=S | inactive | 
O=c1ccc2ccccc2o1 | inactive | 
